Source: PubChem BioAssay
These entries were drawn from the full list.
aSyn UTR act – Activators via SNCA 5'UTR binding, MLPCN. alpha-synuclein 5'UTR reporter, activators screen. activity score, % (tested at 7.5 µM), hits read low. hit rate 7.1% among 300,000. AID 1814; in the data active = activity score below about -60%
Active calls of the source: *.

SMILES	aSyn UTR act
Cc1ccc(C(C)C)c(OCc2nc(-c3nonc3N)no2)c1	-92*
C/C(=N/N=C(/C)c1cccs1)c1cccs1	-119*
Cc1cccc(Cn2c(O)c(N=NC(=S)Nc3ccccc3F)c3ccccc32)c1	61
O=C(NNC(=O)c1ccccc1OCc1ccccc1)c1ccccc1O	65
COc1ccc2oc(=O)c(C(=O)N3CCN(c4ccccc4)CC3)cc2c1	-68*
CCOC(=O)c1sc(-c2ccc(Br)cc2)cc1N	-185*
O=C(NC(=S)Nc1cccnc1)c1cc2ccccc2o1	-66*
COc1cc2c(cc1NC(=O)c1ccco1)CCCC2	-278*
O=C(C#Cc1ccccc1)c1ccc([N+](=O)[O-])cc1	-95*
CC(=O)c1ccc(N2CCN(C(=O)c3ccc(Cn4c(=S)[nH]c5ccc(N6CCOCC6)cc5c4=O)cc3)CC2)cc1	-72*
CC(C)c1ccc(/C=N/NC(=O)c2cccc(Cl)c2)cc1	-238*
Cc1ccccc1-c1nc(-c2ccc(Br)o2)no1	-110*
O=c1nc2sc3ccccc3n2c(=O)n1-c1cccc(Cl)c1	-169*
Cc1cccnc1NC(=O)c1sc2ccccc2c1Cl	-70*
COc1ccc(-c2cc(C(=O)N3CCN(c4ccccn4)CC3)c3ccccc3n2)cc1	-140*
CN(C)c1ccc(N/C=C/C(=O)c2ccco2)cc1	-105*
Cc1ccc(CCC(=O)Nc2ccccc2F)s1	-91*
CSCCC(=O)N1CCC(n2nccc2NC(=O)c2ccc3c(c2)OCO3)CC1	-84*
COc1ccc(OC)c(Nc2cc(-c3ccccc3)nc(N)n2)c1	68
c1ccc(-c2ccc3sccc3n2)cc1	-173*
NNC(=O)c1sc(-c2ccc(Cl)cc2)cc1N	-82*
O=C(OCn1ncc(Br)c(Br)c1=O)c1c(F)cccc1F	61
COc1ccc(C(=O)Nc2ccccc2C(=O)Nc2cccc(C)n2)cc1	-86*
Brc1ccc(-c2nc(-c3ccccc3)no2)o1	-141*
Cn1c(SCc2cccc(F)c2)nnc1-c1ccccn1	-142*
SMILES	aSyn UTR act
CCC(C)NC(=O)c1cc(-c2ccc(OC)cc2)on1 (stereo not drawn)	-118*
CCOC(=O)c1cnc2c(C(=O)OCC)cnn2c1N	-63*
CCOC(=O)c1ccc(NCCOC)c([N+](=O)[O-])c1	-91*
N#Cc1cnn2c1nc(N1CCCCC1)c1ccccc12	64
Cc1csc(NC(=O)c2ccc(Br)s2)n1	-102*
CCOC(=O)c1ccc(NC(=O)c2cccc(S(=O)(=O)N3c4ccccc4CC3C)c2)s1 (stereo not drawn)	83
c1ccc(CSc2nnc(SCc3ccccn3)s2)nc1	-118*
Cc1nn(C)c(C)c1/C=C(/C(=O)C(C)(C)C)n1cncn1	89
CCN(CC)c1ccc(C(=O)NNC(=O)c2cccn2C)cc1	-115*
O=C(Nc1ccc(-c2cnco2)cc1)c1ccc(F)cc1F	-146*
COc1ccc(-c2[nH]ncc2CN2CCC(O)(c3ccc(Cl)cc3)CC2)cc1	87
CSc1ccc(/C=C(/NC(=O)c2ccccc2)C(=O)N2CCN(C)CC2)cc1	-147*
c1ccc(-n2cnnc2SCc2nc3ccccc3s2)cc1	-146*
O=C(NOCc1ccccc1)c1ccccc1	-92*
CN1CCN(c2ccc(NC(=O)c3ccc(-c4cccc([N+](=O)[O-])c4)o3)cc2)CC1	-208*
N#C/C(=C(/O)CN1CCCCC1)c1nc(-c2ccc(Cl)cc2)cs1	-110*
Cc1nn(-c2nnc(NC3CCCCC3)nn2)c(C)c1Br	-165*
Fc1ccc(Nc2nc(-c3cccnc3)cs2)cc1	-265*
Cc1cc(C)nc(NC(=O)c2cc(-c3ccc(C)s3)nc3ccccc23)c1	-62*
Cc1ccc2nc(Cl)c(/C=C/C(=O)c3ccco3)cc2c1	-151*
COc1cc(/C=N/NC(=O)CN2CCCCC2)ccc1OCc1ccc(Br)cc1	-154*
CCOc1ccc(S(=O)(=O)N(CC(=O)N/N=C/c2ccc(-c3ccc([N+](=O)[O-])cc3)o2)c2ccccc2)cc1	-72*
CC1CCCN(C(=O)CSc2nc3ccccc3o2)C1 (stereo not drawn)	-99*
COc1cccc(/C=N/Nc2ncnc3c2ncn3Cc2ccccc2)c1O	102
Cc1cc(N2C(=O)C(O)=C(C(=O)c3cc4ccccc4o3)C2c2ccc(OC(C)C)cc2)no1 (stereo not drawn)	-91*
SMILES	aSyn UTR act
CCOC(=O)c1ccc(-c2ccc(CO)o2)cc1	-132*
OC1CCN(Cc2ccc(OCc3ccccc3)cc2)CC1	-70*
c1ccc2[nH]c(-c3ccnc4ccccc34)nc2c1	-96*
COc1ccc(N(C)C(=O)c2ccc3c(Cl)c4c(nc3c2)CCCC4)c(OC)c1	-88*
CCOC(=O)CSc1nc2cc(C)cc(C)c2cc1C#N	-195*
CCOC(=O)c1ccc(-c2ccc(/C=N/NC(=O)CN(c3ccccc3Cl)S(C)(=O)=O)o2)cc1	-153*
Cc1nc2ccc(NC(=O)Cc3c(F)cccc3Cl)cc2s1	-126*
O=C1Nc2ccccc2S/C1=C/c1cccs1	-68*
O=C(NCCCn1ccnc1)Nc1ccc2c(c1)OCO2	-107*
CC(C)(C)C1CCc2c(sc(NC(=O)c3ccncc3)c2C(N)=O)C1 (stereo not drawn)	-131*
Cc1ccc(-c2csc(N)n2)s1	-71*
O=C(c1cnn(-c2nc3ccccc3s2)c1)c1ccccc1O	-117*
c1ccc(CSc2nnc(-c3c[nH]c4ccccc34)o2)cc1	-151*
